# Screening data (PubChem BioAssay)
# AMA1-RON2 inh = disrupts binding of P. falciparum AMA1 to RON2; AlphaScreen AMA1-biotinylated RON2 peptide binding; Potency, µM (series often up to 58.2 µM), for the others: at the top dose activity change, negative = inhibition, most hits filed as inhibitors; actives 0.2% (n = 360,000);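 note: 0% = vehicle wells and -100% = peptide control; nearly all actives have a fitted effect of over 45% in size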
#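 AMA1 (3D7) with his tag at 25 nM final met compounds first, then biotinylated RON2 peptide at 25 nM; detection used donor plus acceptor beads, 10 µg/mL apiece, read by AlphaScreen after 30 min at room temperature.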
# AmpC no deterg = blocks E. coli AmpC beta-lactamase in detergent-free assay; AmpC nitrocefin hydrolysis, absorbance 480 nm, 0.0001% Triton; Potency, µM (series often up to 57.1 µM), without a hit: at the highest dose activity change, negative = inhibition, actives largely listed as inhibitors; actives 0.52% (n = 330,000); AID 485341;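 note: plate controls were no compound for no effect and no enzyme for full effect; nearly all actives have a fitted effect of over 20% in size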
# Target sequence (P00811 whole entry, looked up): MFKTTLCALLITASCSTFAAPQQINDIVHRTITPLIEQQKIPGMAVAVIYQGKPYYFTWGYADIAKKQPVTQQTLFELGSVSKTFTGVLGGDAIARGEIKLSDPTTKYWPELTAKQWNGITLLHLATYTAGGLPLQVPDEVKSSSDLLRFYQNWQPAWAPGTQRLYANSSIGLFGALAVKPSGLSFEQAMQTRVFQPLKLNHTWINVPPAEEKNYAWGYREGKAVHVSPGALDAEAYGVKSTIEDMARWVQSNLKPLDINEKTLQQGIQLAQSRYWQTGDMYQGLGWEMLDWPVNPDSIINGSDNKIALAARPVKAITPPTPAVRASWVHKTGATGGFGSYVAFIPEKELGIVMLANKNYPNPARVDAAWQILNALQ
#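 20 mM phosphate pH 7.0 + 0.01% (detergent screen) or 0.0001% Triton X-100; 5.3 nM AmpC reagent; cpd preinc 15 min RT; nitrocefin (800 uM stock) to start; A480 q20 s × 4 min; Activity was normalised to no-enzyme and no-compound control wells.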
# MARV entry inh = Marburg virus entry inhibition; Marburg virus pseudotyped entry inhibition, cell reporter; Potency, µM (top dose mostly 37.8 µM), for inactives: at the top dose activity change, negative = inhibition, usual class: inhibitors; actives 1.8% (n = 300,000); AID 540276; calls by dose curve; tested in HEK293 cells
# LASV entry inh = Lassa virus entry inhibition; Lassa virus pseudotype entry inhibition, cell reporter; Potency, µM (top dose mostly 37.9 µM), for inactives: at the highest dose activity change, negative = inhibition, most hits filed as inhibitors; actives 1.2% (n = 300,000); calls by dose curve; tested in HEK293 cells; note: nearly all actives have a fitted effect of over 50% in size
# AmpC detergent = inhibitors of E. coli AmpC beta-lactamase with detergent; P00811; AmpC hydrolysis of nitrocefin, absorbance 480 nm, 0.01% Triton; Potency, µM (series often up to 114 µM), inactives show at the top dose activity change, negative = inhibition, hits mostly inhibitors; actives 0.041% (n = 370,000);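 note: 0% = no-compound wells and -100% = no-enzyme wells; nearly all actives have a fitted effect of over 25% in size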
#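 AmpC (5.3 nM in the dispensed reagent) in 20 mM phosphate pH 7.0 with 0.01% (detergent screen) or 0.0001% Triton X-100 was preincubated with compounds for 15 min at room temperature. Nitrocefin was then added from an 800 uM solution, and hydrolysis was followed at 480 nm.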
# Active calls of the source: *; ? = inconclusive; nt = no result given; [ ] = another dose, or the depositor's remark. Rows were chosen to be rich in hits. Some 2.3% of all compounds tested hit in one or more screens of this group. Unless noted, calls come from the whole dose curve; as a rule, active = well fitted curve in the direction sought with a large enough effect; inconclusive = small, poorly fitted or top-dose-only effect, or another doubt; inactive = no such curve, though single readings can be large; an effect the other way counts as inactive or inconclusive. Unless noted, % is set by controls: 0 for no effect and ±100 for the full control effect; potency is the fitted concentration of half-maximal effect.
SMILES,AMA1-RON2 inh,AmpC no deterg,MARV entry inh,LASV entry inh,AmpC detergent
CCN(CC)CCN1C(=O)C(=O)/C(=C(/O)c2c(C)[nH]c(C(=O)OC)c2C)[C@@H]1c1ccc(OC)cc1,nt,nt,21.5%,nt,nt
COc1ccc2c(c1)c(CCN1CCOCC1)c(C)n2C(=O)c1cccc(Cl)c1Cl,nt,nt,?,23.1µM*,nt
CCc1nnc(NC(=O)CSc2nc3c([nH]c4ccccc43)c(=O)n2-c2ccc(Cl)cc2)s1,nt,nt,nt,7.94µM*,-2.4%
Cc1ccc(C(=O)Nc2ncc(C)s2)s1,39.1%,-18.2%,2.82µM*,5.01µM*,-7.8%
CCn1c(=S)sc2c(=O)n(CC(=O)Nc3ccccc3)c(C)nc21,62.7%,-26.2%,nt,nt,?
C[C@H]1CC[C@H]2C(=O)N(Cc3ccc(Cl)cc3)C[C@@H](O)CN2[C@H]1c1ccc(Br)cc1,nt,nt,-7.0%[14.2 µM],nt,nt
CN(C)CCC1(C2=CCCC2)CC/C(=C/c2ccc(Cl)cc2)C1=O (stereo not given),-8.1%,nt,?,12.6µM*,nt
CCOC(=O)c1c(-c2ccc(C)o2)csc1NC(=O)CSc1nnc(C)s1,-7.9%,21.6%,-15.5%,-27.3%,-16.6%
CN1CCN(c2ccc(S(=O)(=O)N3CCCCC3)cc2NC(=O)/C=C/c2ccc(Cl)c([N+](=O)[O-])c2)CC1,-15.1%,200.1%,?,12.6µM*,-15.7%
CCCCOc1ccc(-c2nnn(CC(=O)NCCc3c[nH]c4ccccc34)n2)cc1,-1.6%,0.282µM*,23.1%,-22.5%,0.3%
CCOC(=O)c1cc2c(ccn2C)n1CC(=O)N1CCN(c2ccccc2)CC1,-26.2%,60.9%,-13.6%,-3.3%,31.6µM*
S=C(NCCCN1CCOCC1)Nc1cccc(Cl)c1,-6.2%,-20.5%,-0.6%,12.6µM*,4.0%
Cc1cc(NC(=O)CSc2sc3c(O)cc(=O)[nH]c3c2C#N)ccc1Br,-4.6%,14.1µM*,4.1%[46.1 µM],18.1%[46.1 µM],7.0%
Oc1ccc(/C=N/Nc2cc(N3CCOCC3)nc(N3CCOCC3)n2)cc1O,30.4%,-41.8%,?,6.1%,-6.3%
CC(C)(C)c1ccc(NC(=O)COC(=O)c2ccc(NS(=O)(=O)c3ccc(F)c(F)c3)cc2)cc1,-4.7%,-38.4%,?,12.6µM*,?
COc1ccc(CC(=O)Nc2sc3c(c2C(=O)Nc2c(C)cccc2C)CCCCC3)cc1,nt,nt,13.6%[46.1 µM],-17.6%[46.1 µM],-1.0%
CCc1nnc(NC(=O)CSc2sc3c(O)cc(=O)[nH]c3c2C#N)s1,10µM*,-38.6%,9.9%[46.1 µM],-7.4%[46.1 µM],0.9%
Cc1cccc(CCNC(=O)c2ccc(CSCc3cccc(Cl)c3)o2)c1,nt,nt,nt,-16.4%[46.1 µM],-5.6%
CCN(CC)c1ccc(NC(=O)CSc2nc3ccccc3c(=O)[nH]2)cc1,-9.3%,20µM*,4.4%,10.5%,?
CC(=O)Nc1nc(C)c(-c2csc(Nc3cccc(C(C)=O)c3)n2)s1,14.9%,-35.3%,nt,nt,-13.1%
CCCN1C(=O)/C(=C/c2ccncc2)SC1=S,-19.2%,-6.2%,17.0%,0.3%,-4.2%
COc1ccc(C(=O)n2nc(-c3ccco3)nc2NCc2cccs2)cc1OC,nt,nt,15.9%[46.1 µM],27.9%[46.1 µM],-2.9%
Cc1nc(S(=O)(=O)N2CCN(c3cccc(Cl)c3)CC2)cn1C,nt,nt,nt,14.0%[46.1 µM],23.4%
COc1ccc(CCNC(=O)c2ccc3c(c2)N(Cc2ccc(F)cc2)CCS3)c(OC)c1,0.4%,-19.5%,7.94µM*,-29.8%[46.1 µM],2.1%
Cc1cccc(N2CCN(S(=O)(=O)c3ccc4c(c3)NC(=O)C(C)S4)CC2)c1C (stereo not given),-0.7%,-19.5%,nt,nt,-7.4%
Cc1ccc(C2CC(=O)C=C(O)C2)cc1 (stereo not given),-6.9%,14.1µM*,2.0%[46.1 µM],3.7%,-14.3%
CCOc1ccccc1N(C)C(=O)Cn1cnc2onc(-c3ccc(F)cc3)c2c1=O,nt,nt,nt,27.1%[46.1 µM],18.9%
CCn1c(=S)sc2c(=O)n(CC(=O)Nc3ccc(OC)c(Cl)c3)c(C)nc21,5.2%,6.31µM*,-22.2%[46.1 µM],28.3%[46.1 µM],-8.2%
CC(C)(C)c1ccc(C(=O)N2CCC(=O)N([C@H](COCc3ccccc3)Cc3ccccc3)CC2)cc1,-8.9%,nt,nt,nt,nt
Cc1ccc(NC(=O)N2CCCN(Cc3ccc(F)cc3)C2)cc1C,-5.8%,-6.2%,6.31µM*,-17.0%,-0.9%
